This note sets out measurements from PMC4666376, “Characterisation of aptamer–target interactions by branched selection and high-throughput sequencing of SELEX pools”.
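Note: Pool frequency after one selection round with this target divided by frequency before selection.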

T1 sequence (P05121 24-402): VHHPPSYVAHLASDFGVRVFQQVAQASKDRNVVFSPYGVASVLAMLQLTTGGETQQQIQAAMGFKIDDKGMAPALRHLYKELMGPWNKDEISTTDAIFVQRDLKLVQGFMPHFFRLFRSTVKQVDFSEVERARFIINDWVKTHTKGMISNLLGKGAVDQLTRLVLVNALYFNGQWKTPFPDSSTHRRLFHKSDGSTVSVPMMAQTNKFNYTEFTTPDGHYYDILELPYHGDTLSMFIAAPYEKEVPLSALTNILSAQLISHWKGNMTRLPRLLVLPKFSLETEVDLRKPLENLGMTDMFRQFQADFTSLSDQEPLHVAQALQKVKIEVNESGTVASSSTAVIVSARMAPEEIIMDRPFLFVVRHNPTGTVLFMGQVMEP

The first experiment has as its target T1, PAI-1 wild type, active (human, UniProt P05121 24-402). Kind of experiment: branched SELEX with high-throughput sequencing; PAI-1 immobilised on polyclonal anti-PAI-1 antibody; HBS (10 mM HEPES pH 7.4, 140 mM NaCl), 2 mM MgCl2, 2 mM CaCl2, 0.1% BSA; RNA pool 100 nM; PAI-1 captured on antibody-coated wells; 45 min; binding temperature not stated (PAI-1 capture at room temperature); high values mean tight binding. Conditions: protein: recombinant; tags: N-terminal His6; structured_RNA; 2'-F pyrimidines.
For the sequence “GGGGCCACCAACGACAUUAUACAGCCGAUCAUGUCACGUAGGCUGUGAUUAACGUUGAUAUAAAUAGUGCCCAUGGAUC”, the binding signal amounted to 0.58 enrichment factor.
On the same count and under the same terms, the same measure for “GGGGCCACCAACGACAUUUGGCGAGAUGCCAUCUUUACCUUAAUAGGUAGUUCGUUGAUAUAAAUAGUGCCCAUGGAUC”: 2.77 enrichment factor; for “GGGGCCACCAACGACAUUGUCGUAGGACGUGAGUGUCUGACCGAUGUAGUUGGGUUGAUAUAAAUAGUGCCCAUGGAUC”: 0.65 enrichment factor.
Regarding “GGGGCCACCAACGACAUUGUACCACGUAGGAUGAAGUCAUCCGAUCACAGUGUUGAUAUAAAUAGUGCCCAUGGAUC”, the binding signal amounted to 0.87 enrichment factor.
The same measure, in the same setting: the same measure for “GGGGCCACCAACGACAUUUGACAUCGUAGGCAAAAAAGCUGACUGUUCAGAUUGUUGAUAUAAAUAGUGCCCAUGGAUC”: 2.86 enrichment factor; for “GGGGCCACCAACGACAUUAUCGACCAUAACGUAGCGGGCUUUCCCGUGAUCAGGUUGAUAUAAAUAGUGCCCAUGGAUC”: 0.91 enrichment factor; for “GGGGCCACCAACGACAUUGUAGCAUAAUCAACCUGCGACUGUCGUGUGAUAAGGUUGAUAUAAAUAGUGCCCAUGGAUC”: 1.02 enrichment factor.
Take “GGGGCCACCAACGACAUUACGAACUUGUAGGCACGAAUACGCCGACCUCUAAUGUUGAUAUAAAUAGUGCCCAUGGAUC”: the binding signal worked out at 1.25 enrichment factor.
Same read-out and setting: the same measure for “GGGGCCACCAACGACAUUUAGGGUGCCGAUCAUGUCACGUAGGCAUCCGAUACGUUGAUAUAAAUAGUGCCCAUGGAUC”: 0.42 enrichment factor.
“GGGGCCACCAACGACAUUUGGACUGAAUCCAACCUUAUGCGUAAGCAUAGUUCGUUGAUAUAAAUAGUGCCCAUGGAUC”: the binding signal is 2.2 enrichment factor.
Turning to “GGGGCCACCAACGACAUUUUGUAGGUGUCAACUACCGACCGUCGUUUGCAUUAGUUGAUAUAAAUAGUGCCCAUGGAUC”, the binding signal was found to be 1.24 enrichment factor.
On to “GGGGCCACCAACGACAUUUAAGUUCGUCUCACUGACUCUGCAGUGAGUCUAAUGUUGAUAUAAAUAGUGCCCAUGGAUC”, for which the binding signal stood at 7.58 enrichment factor.
As for “GGGGCCACCAACGACAUUGCACCUGUAGGCUAGGUCACUGGCUGACUGCAAUUGUUGAUAUAAAUAGUGCCCAUGGAUC”, the binding signal came out at 0.47 enrichment factor.
Same read-out and setting: the result for “GGGGCCACCAACGACAUUACGUAGUUGCCUAAUAAAGGUAGCGAUUUGGAUUCGUUGAUAUAAAUAGUGCCCAUGGAUC” reads 1.28 enrichment factor; that for “GGGGCCACCAACGACAUUGGUAAUGGUGUGAAUUAACCUUAAGCCUAUUGGUUGUUGAUAUAAAUAGUGCCCAUGGAUC”, 0.22 enrichment factor.
In the case of “GGGGCCACCAACGACAUUUACGCACCGUAGACUUAAUAGUCGAUUAGUACAUGUUGAUAUAAAUAGUGCCCAUGGAUC”, the binding signal was found to be 1.19 enrichment factor.
Still for that read-out and setting: the same measure for “GGGGCCACCAACGACAUUCAGCGAUGUAGUGCACAUUGCACGACCAUGAUGGAGUUGAUAUAAAUAGUGCCCAUGGAUC”: 0.53 enrichment factor; for “GGGGCCACCAACGACAUUUCACACUGUAAGGCCAUGUGCCGACUAGAAAUUGCGUUGAUAUAAAUAGUGCCCAUGGAUC”: 0.84 enrichment factor.
Take “GGGGCCACCAACGACAUUGAACCACGUAGGCUCGUUUCUGAGCCGAUCUCGAUGUUGAUAUAAAUAGUGCCCAUGGAUC”: the binding signal amounted to 1.62 enrichment factor.
On the same count and under the same terms, the result for “GGGGCCACCAACGACAUUACGUAGCUGGGUUUCACCAGCGAUUAGUUGUUGAUAUAAAUAGUGCCCAUGGAUC” reads 0.7 enrichment factor; that for “GGGGCCACCAACGACAUUCUGGCCGUAGGACAAUAGUCCGAUCCAGAUAUAGAGUUGAUAUAAAUAGUGCCCAUGGAUC”, 0.54 enrichment factor.
On to “GGGGCCACCAACGACAUUUACCGUCUGGGUAACCUUGUACGAUAGUACAGUUCGUUGAUAUAAAUAGUGCCCAUGGAUC”, for which the binding signal is 1.31 enrichment factor.
On to “GGGGCCACCAACGACAUUGCCGUAGUUUCUCGAUUCCCAGAGAGACGAUCGAUGUUGAUAUAAAUAGUGCCCAUGGAUC”, for which the binding signal came to 4.28 enrichment factor.
On to “GGGGCCACCAACGACAUUGUGACCCACCAUUAUAUGGUGACUAGUAGCGUGUUGUUGAUAUAAAUAGUGCCCAUGGAUC”, for which the binding signal stood at 0.17 enrichment factor.

Another experiment deals with T1, PAI-1 wild type, active. The experiment is described as follows: branched SELEX with high-throughput sequencing; PAI-1 immobilised on monoclonal anti-PAI-1 antibody mAb-1; HBS (10 mM HEPES pH 7.4, 140 mM NaCl), 2 mM MgCl2, 2 mM CaCl2, 0.1% BSA; RNA pool 100 nM; PAI-1 captured on antibody-coated wells; 45 min; binding temperature not stated (PAI-1 capture at room temperature); high values mean tight binding. Particulars: protein: recombinant; tags: N-terminal His6; structured_RNA; 2'-F pyrimidines.
On to “GGGGCCACCAACGACAUUAUACAGCCGAUCAUGUCACGUAGGCUGUGAUUAACGUUGAUAUAAAUAGUGCCCAUGGAUC”, for which the binding signal is 0.81 enrichment factor.
Regarding “GGGGCCACCAACGACAUUUGCAUAAUGCAUCUAUAGUCGCUAGAGACUAGCUCGUUGAUAUAAAUAGUGCCCAUGGAUC”, the binding signal was 1.69 enrichment factor.
On to “GGGGCCACCAACGACAUUGUACCACGUAGGAUGAAGUCAUCCGAUCACAGUGUUGAUAUAAAUAGUGCCCAUGGAUC”, for which the binding signal is 1.37 enrichment factor.
As to “GGGGCCACCAACGACAUUUCCUAAACAGGAUCUAUACUCCUAGCGAGUAGUUCGUUGAUAUAAAUAGUGCCCAUGGAUC”, the binding signal was 3.43 enrichment factor.
On the same count and under the same terms, the same measure for “GGGGCCACCAACGACAUUUAGCACCAGCUAACCGUACGCUCAACGCGUAGUUCGUUGAUAUAAAUAGUGCCCAUGGAUC”: 5.48 enrichment factor; for “GGGGCCACCAACGACAUUGUACUGUAGUCUUGAUUUUAAGACGACCAAAUGUAGUUGAUAUAAAUAGUGCCCAUGGAUC”: 1.02 enrichment factor.
“GGGGCCACCAACGACAUUUGCACACCACGUAGGCAAAUUGCCGAUCGUGCUAUGUUGAUAUAAAUAGUGCCCAUGGAUC”: the binding signal is 1.3 enrichment factor.
In the case of “GGGGCCACCAACGACAUUUAGGGUGCCGAUCAUGUCACGUAGGCAUCCGAUACGUUGAUAUAAAUAGUGCCCAUGGAUC”, the binding signal came to 0.62 enrichment factor.
Still for that read-out and setting: the result for “GGGGCCACCAACGACAUUGGUCACAUGACCACCGUAUGAUUUACUCAUAGUUCGUUGAUAUAAAUAGUGCCCAUGGAUC” reads 2.36 enrichment factor.
As for “GGGGCCACCAACGACAUUAACAACCCGUAGACGUCAUCGUCGAUCGCGUUAGUGUUGAUAUAAAUAGUGCCCAUGGAUC”, the binding signal turned out to be 1.35 enrichment factor.
As for “GGGGCCACCAACGACAUUUGGACUGAAUCCAACCUUAUGCGUAAGCAUAGUUCGUUGAUAUAAAUAGUGCCCAUGGAUC”, the binding signal was 3.55 enrichment factor.
Take “GGGGCCACCAACGACAUUCAGCGAUGUAGUGCACAUUGCACGACCAUGAUGGAGUUGAUAUAAAUAGUGCCCAUGGAUC”: the binding signal came out at 0.44 enrichment factor.
The same measure, in the same setting: the same measure for “GGGGCCACCAACGACAUUUGUCAACCGAUCACGCUUAUAGAGCGACCACGUAGGUUGAUAUAAAUAGUGCCCAUGGAUC”: 5.14 enrichment factor; for “GGGGCCACCAACGACAUUCCAAGAUCACUUGGACCGUGUAUUAAGUACAGUUCGUUGAUAUAAAUAGUGCCCAUGGAUC”: 4.62 enrichment factor; for “GGGGCCACCAACGACAUUUCACACUGUAAGGCCAUGUGCCGACUAGAAAUUGCGUUGAUAUAAAUAGUGCCCAUGGAUC”: 0.55 enrichment factor.
As to “GGGGCCACCAACGACAUUGAACCACGUAGGCUCGUUUCUGAGCCGAUCUCGAUGUUGAUAUAAAUAGUGCCCAUGGAUC”, the binding signal worked out at 2.66 enrichment factor.
“GGGGCCACCAACGACAUUUGCAAUUUAUGCAACCUUAGCGGAUUCGCUAGUUCGUUGAUAUAAAUAGUGCCCAUGGAUC”: the binding signal was found to be 3.88 enrichment factor.
Consider “GGGGCCACCAACGACAUUUAUCGAAUUGAUAACCUUACGCGAGAGCGUAGUUCGUUGAUAUAAAUAGUGCCCAUGGAUC”, for which the binding signal amounted to 9.69 enrichment factor.
For “GGGGCCACCAACGACAUUUACCGUCUGGGUAACCUUGUACGAUAGUACAGUUCGUUGAUAUAAAUAGUGCCCAUGGAUC”, the binding signal turned out to be 1.53 enrichment factor.
On the same count and under the same terms, the result for “GGGGCCACCAACGACAUUUGCAUUUGGCAUCCAUAUCGGGCGACCGAUAGUUCGUUGAUAUAAAUAGUGCCCAUGGAUC” reads 2.86 enrichment factor.
